hgDAF12 agonist: H. glycines DAF-12 receptor agonists, primary screen, cell-based, luminescence, HEK293, GAL4 fusion, UAS-luciferase; AID 687014, 2013; activation, % at 6.8 µM; HEK293 GAL4-hgDAF12 UAS-luciferase reporter, agonist luminescence; normalized to butyrate control; 370,000 tested, 1.8% active;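 active = activation above a cutoff set at the mean of all screened compounds plus 3 SD, cut at about 10% in these data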
DAX1 inh-1: DAX1 (NR0B1) inhibitors on StAR promoter, primary screen, cell-based, luminescence, SF-1 (NR5A1), full-length DAX-1 | HEK293T StAR-luciferase reporter, SF-1/DAX-1 repression relief | inhibition, % at 6.8 µM | 370,000 tested, 1.1% active;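 active = inhibition above the mean over all tested compounds plus 3 SD, cut at about 3.6% in these data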;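 note: higher inhibition means more luminescence from relief of DAX-1 repression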
ssDAF12 agonist: S. stercoralis DAF-12 nuclear receptor activators, primary screen, cell-based, luminescence, HEK293, GRIP1 co-expression, lit1-tk-luc; Nuclear hormone receptor DAF-12 (Strongyloides stercoralis); HEK293 ssDAF-12/GRIP1 lit1-tk-luc reporter; % of 3 µM dafachronic acid response; activation, % at 6.8 µM; 370,000 tested, 1% active; AID 652126, 2013;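 active = activation above the mean over all tested compounds plus 3 SD, cut at about 0.9% in these data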
hcDAF-12 act: H. contortus DAF-12 nuclear receptor activators, primary screen, cell-based, luminescence, HEK293, lit1-tk-luc reporter; HEK293 hcDAF-12 lit1-tk-luc reporter; 0% DMSO, 100% Δ7-dafachronic acid; 370,000 tested, 1.4% active; activation, % at 6.8 µM;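 active = activation above the mean of all tested compounds plus 3 SD, cut at about 5.5% in these data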
SMARCA2 act: SMARCA2 (BRM) function activators, primary screen, cell-based, luminescence, high throughput; MG213 cells, MMTV-luciferase reporter, dexamethasone, overnight; activation, % at 9.1 µM; 370,000 tested, 1% active; AID 652017, 2013; in the data active = activation above about 7.8%
DAX1 inh-2: DAX1 (NR0B1) inhibitors, primary screen, cell-based, HEK293, Gal4-DAX1, luciferase luminescence. HEK293 Gal4-DAX1 luciferase reporter. AID 504766, 2011. inhibition, % at 6.75 µM. 340,000 tested, 0.99% active;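 active = inhibition above the mean over all tested compounds plus 3 SD, cut at about 4.2% in these data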;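 note: inhibition shows as a rise in luminescence from relieved DAX1 repression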
Target sequence (P51843 207-470 limits assumed): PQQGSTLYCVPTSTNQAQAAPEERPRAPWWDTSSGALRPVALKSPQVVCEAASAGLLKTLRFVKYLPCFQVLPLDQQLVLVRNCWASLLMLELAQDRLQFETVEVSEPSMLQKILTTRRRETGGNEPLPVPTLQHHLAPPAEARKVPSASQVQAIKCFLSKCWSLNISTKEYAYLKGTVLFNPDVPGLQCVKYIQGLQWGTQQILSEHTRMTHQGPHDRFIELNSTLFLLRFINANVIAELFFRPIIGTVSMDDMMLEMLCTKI
Of the large screens only hits and unclear results are named; the others gave an inactive call; ! = repeats disagree. The list is not random: actives were taken first. Their share in the collection is about 4.8%.

CC1CCN(CCCNC(=O)c2cc3c(=O)n(C)c4ccccc4c3n2C)CC1	DAX1 inh-1 4.7, DAX1 inh-2 6.0
CC(C)(C)c1ccc(-c2nnc(SCC(=O)c3ccc([N+](=O)[O-])cc3)n2-c2ccc(Cl)cc2)cc1	none (no result: DAX1 inh-2)
Cc1ccc(-c2nc(N=Nc3ccc(O)cc3)n[nH]2)cc1	hgDAF12 agonist 11
CC(C)Nc1cc(C(C)(C)C)nc2c(-c3ccccc3)cnn12	DAX1 inh-2 6.0
COc1ccc([C@H]2OC(=O)C[C@@H]2C(=O)N2CCN(c3ccccc3F)CC2)cc1OC	none (no result: DAX1 inh-2)
COCc1cc(=O)[nH]c(-c2csc(C)n2)n1	none
CCN1CCN(CCCNC(=O)CCC(=O)N2CCOc3ccccc32)CC1	hcDAF-12 act 5.7
COc1ccc(CC(=O)Nc2ccc(/C(C)=N\NC(=O)c3ccc(Br)o3)cc2)cc1	hgDAF12 agonist 12, hcDAF-12 act 6.2
O=C(NC1CCCCN(Cc2cccc(Cl)c2)C1=O)c1ccccn1 (stereo unspecified)	none (no result: DAX1 inh-2)
COC[C@@H](O)[C@H]1OCc2cccc(OC)c2[C@@H]1/C=C/c1ccccc1	none (no result: DAX1 inh-2)
COc1ccccc1CN(C)C[C@@H]1OCc2cnnn2CCCC(=O)N([C@H](C)CO)C[C@H]1C	DAX1 inh-2 4.2
CC(C)C[C@H]1COc2cc(Br)ccc2S(=O)(=O)N1Cc1cn(Cc2ccc(C(F)(F)F)cc2)nn1	none (no result: DAX1 inh-2)
CC(=O)c1sc2nc(-c3cccs3)cc(C(F)(F)F)c2c1N	hcDAF-12 act 6.3
Cc1cc(C)cc(C(=O)Nc2nc3ccccc3[nH]2)c1	none
Cc1ccc(C2CCN(C(=S)NC(C)(C)C)C2)cc1 (stereo unspecified)	DAX1 inh-2 5.6
O=C(N/N=C/c1cc2c(cc1Cl)OCO2)c1ccccn1	none
COc1ccc(-c2coc3cc(OC(C)=O)ccc3c2=S)cc1	hgDAF12 agonist 11, DAX1 inh-2 4.5
Cc1ccc(Cn2cc(CN(C(C)(C)C)S(=O)(=O)c3ccccc3Br)nn2)cc1	none (no result: DAX1 inh-2)
Cc1ncc2c(c1OC(=O)c1ccccc1)COC(C)(C)OC2	DAX1 inh-2 5.1
CCCCCCCCN1C(=O)[C@@H](CC(=O)N2CCCC2)C[C@@]2(C(=O)OC)C1=C[C@H](C1CCCC1)O[C@@H]2C	none (no result: DAX1 inh-2)
C[C@H]1Cn2nncc2Cn2c3ccccc3c(=O)n21	none (no result: DAX1 inh-2)
O=S(=O)(c1cccs1)N1CN(Cc2ccccc2)c2nc3ccccc3nc21	none
COC(=O)C1CN(CCc2ccccc2)CCS(=O)(=O)N1Cc1ccc(C)cc1 (stereo unspecified)	none (no result: DAX1 inh-2)
CC(C)Cc1cc(C(=O)Nc2cccnc2)no1	DAX1 inh-1 4.4, SMARCA2 act 7.9
CCOc1ccc(NC(=O)Cc2cccc3ccccc23)c([N+](=O)[O-])c1	ssDAF12 agonist 6.7
NCCN1CCN(S(=O)(=O)c2ccc3c(c2)CCN3C(=O)C2CCC2)CC1	none (no result: DAX1 inh-2)
O=C(O)c1nn(Cc2nc3ccccc3o2)c(=O)c2ccccc12	hcDAF-12 act 5.9
N=c1c2c(-c3ccccc3)c(-c3ccccc3)n(Cc3ccccc3)c2ncn1C1CCOCC1	none (no result: DAX1 inh-2)
COc1ccc(-n2nc3ccc(N)cc3n2)cc1Cl	none
O=C(NC1CCCC1)C(c1ccc(Cl)cc1)N1CCOCC1 (stereo unspecified)	none
CN(C)CCCN(C(=O)COc1ccc(Cl)cc1)c1nc2c(F)cccc2s1	none
CC(C)=CCC/C(C)=C/CN1CC(=O)N2[C@H](C[C@@]3(n4ccc5ccccc54)c4ccccc4N(S(=O)(=O)c4ccccc4)[C@@H]23)C1=O	none (no result: DAX1 inh-2)
Cc1ccc(NC(=O)Nc2ccc3c(c2)nnn3C)cc1C	DAX1 inh-2 5.3
CCOc1ccc(-c2cc(C(=O)OC)c3n(c2=O)CCC3)cc1	none (no result: DAX1 inh-2)
CCNC(=O)OC[C@H]1O[C@H](C#Cc2ccc(C(C)(C)C)cc2)C=C[C@H]1OC(C)=O	none (no result: DAX1 inh-2)
O=C(NC(=S)Nc1nc2ccc(F)cc2s1)c1ccco1	ssDAF12 agonist 2.6, hcDAF-12 act 5.8
COC(=O)C1CN(Cc2cn(Cc3ccc(OC)cc3)nn2)CCS(=O)(=O)N1Cc1ccc(C)cc1 (stereo unspecified)	none (no result: DAX1 inh-2)
CCCCCCCc1c(O)nc(SCC(=O)O)[nH]c1=O	DAX1 inh-2 5.1
O=C(Nc1ccccc1)c1cccc(N2CCCC2=O)c1	hgDAF12 agonist 12
OCCCNc1ncnc2c1ncn2[C@H]1CN(Cc2ccc3c(c2)OCO3)C[C@@H](CO)O1	hcDAF-12 act 6.3 (no result: DAX1 inh-2)
COc1cccc(NC(=S)Nc2cc(C)cc(C)n2)c1	ssDAF12 agonist 1.7, DAX1 inh-2 5.3
Cc1ccc(OCCn2c(=O)n(C)c3ccccc32)cc1	hgDAF12 agonist 13
Cc1[nH]c2ccccc2c1/C=N/Nc1ccccc1[N+](=O)[O-]	ssDAF12 agonist 0.9
C=CCN1[C@@H](C)COc2cccc(N3CCSCC3)c2S1(=O)=O	none (no result: DAX1 inh-2)
O=C(O)c1ccc(S(=O)(=O)c2ccc3c(c2)C(=O)N(NC(=O)c2ccccc2)C3=O)cc1	hgDAF12 agonist 12
COc1ccccc1NC(=O)Nc1ccc2c(c1)nnn2C	none
Cc1cc(C)n(-c2ccc(C(=O)OCC(=O)Nc3cc(Cl)ccc3[N+](=O)[O-])cc2)n1	ssDAF12 agonist 1.2
O=C(NCCc1c[nH]c2ccccc12)OCc1cn(-c2ccc(Cl)cc2)nn1	none (no result: DAX1 inh-2)
Cc1ccccc1C(=O)N(C)[C@H]1C[C@H]2c3[nH]c4c(-c5ccc6c(c5)OCO6)cccc4c3CCN2C(=O)[C@H]1[C@H](C)O	none (no result: DAX1 inh-2)
CCCCNC[C@@]12CO[C@H](c3ccc(Cl)cc3)N1[C@@H](c1ccc(Cl)cc1)SC2	none (no result: DAX1 inh-2)
COc1cc2sc3ccc(C#CC4(O)CCCCC4)cc3c(=O)c2cc1OC	SMARCA2 act 7.8
COc1ccc(Nc2ccc([N+](=O)[O-])cc2[N+](=O)[O-])cc1	DAX1 inh-2 6.3
Cc1cccc2cc(CN(C(=O)c3cccc([N+](=O)[O-])c3)C(C)C)c(=O)[nH]c12	ssDAF12 agonist 0.9
COc1cc2cc(Oc3ccc4ccc(=O)oc4c3)c(=O)oc2cc1OC(C)=O	DAX1 inh-2 9.8
CC(C)(C)c1ccc(-c2nnc(SCC(=O)c3ccc4ccccc4c3)n2-c2ccc(Cl)cc2)cc1	none (no result: DAX1 inh-2)
O=C(COc1ccc(Cl)cc1)NCc1nnc(SCC(=O)Nc2ccccc2)o1	none
O=C(N[C@@H](Cc1cccnc1)C(=O)N1CCC[C@H]1C(=O)NC1CCCC1)c1ccccc1	none (no result: DAX1 inh-2)
CCc1ccc(Nc2nnc(SCC(=O)Nc3cccc(S(=O)(=O)NC4=NCCCCC4)c3)s2)cc1	hgDAF12 agonist 12
NC(=O)c1c(N)[nH]c(C(=O)c2ccccc2)c1-c1ccc(Br)cc1	none (no result: DAX1 inh-2)
COc1ccccc1-c1cc(C(=O)Nc2cccnc2Cl)no1	none
CCc1ccc(OCC(=O)N(C)C)c(Br)c1	DAX1 inh-2 5.5
